Screen size: about 340,000 compounds; about 12,000 (3.5%) were called active. Another 18% or so got no clear call; they are omitted. Many of the other results were omitted from the sample, so actives are more common in it than they were. Unmarked numbers belong to inactive results. Calls follow the shape of the dose curve; as a rule, active = well fitted inhibition curve with a large enough effect; inconclusive = small, poorly fitted or top-dose-only effect, or another doubt; inactive = no such curve, though single readings can be large or run the other way.
Experiment: qHTS Assay for Inhibitors of Hepatitis C Virus (HCV)
Details: Huh7.5.1 HCVcc-Cre infection, luciferase reporter, 44 h; series mostly up to 41.8 µM; activity change, negative = inhibition: at the top concentration
How it was run: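 Whole-lifecycle infectious HCVcc-Cre system; cells 1,000/well, compound then virus (~0.5 moi) added 4 h after plating, 44 h culture. Luciferase read 15 sec following 15 min substrate incubation, room temp.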
% is scaled to controls: 0 for no effect and ±100 for the full control effect; potency is read from the fitted curve at half-maximal effect.

Row | SMILES | activity change, negative = inhibition | Potency
1 | Cc1ccc(-n2nc3cc(Cl)c(NC(=O)c4ccco4)cc3n2)cc1 | -13.6% | –
2 | CSCCC(NS(=O)(=O)c1ccc(C)cc1)C(=O)N(C)CC(=O)Nc1ccccc1Br (stereo not drawn) | -5.06% | –
3 | CN(C(=O)COC(=O)CCCc1c[nH]c2ccccc12)c1c(N)n(Cc2ccccc2)c(=O)[nH]c1=O | -6.59% | –
4 | COc1ccc(OCC(=O)Nc2ccc(N3CCC(C)CC3)cc2)cc1 | -12.1% | –
5 | O=C(NCCN1CCOCC1)c1cccc(S(=O)(=O)Nc2ccc(F)cc2)c1 | 3.15% | –
6 | Cc1ccc(C)c(NC(=O)CN(C)C(=O)c2ccc3ncsc3c2)c1 | 36.6% | –
7 | COc1cccc(N2CC(NC(=O)c3ccc4ccccc4c3)CC2=O)c1 (stereo not drawn) | 15.5% | –
8 | O=C1Cc2cc(S(=O)(=O)Nc3cccc(F)c3)ccc2N1 | 13.7% | –
9 | CN(C)C(=O)COC(=O)c1cccc(S(=O)(=O)N2CC3(C)CC2CC(C)(C)C3)c1 (stereo not drawn) | 6.74% | –
10 | S=c1[nH]nc(NCCc2ccccc2)s1 | 2.55% | –
11 | O=C(NC1CCCCC1)c1cc([N+](=O)[O-])ccc1N1CCOCC1 | -8.15% | –
12 | O=C1OC[C@@H]2CCCN2C(=O)[C@H](CC(=O)N(CCO)Cc2ccccc2)C/C=C\CC[C@@H]1Cc1ccc(F)cc1 | 6.22% | –
13 | CN(C)CCCNC(=O)c1ccc2[nH]c3ccccc3c2c1 | 7.15% | –
14 | Cc1cccn2c(=O)c3cc(C(=O)NCC4CCCO4)c(=N)n(Cc4ccc(F)cc4)c3nc12 (stereo not drawn) | – | 5.62 µM (active)
15 | Cn1c2ccccc2c(=O)c2c(=O)n(Cc3ccco3)c(COc3ccccc3)nc21 | -7.18% | –
16 | C=CC[C@H](CC(=O)OC(C)(C)C)C(=O)OC[C@H]1CCCN1C(=O)[C@H](CC=C)CC(=O)N(CCO)Cc1ccccc1 | -2.88% | –
17 | CCOc1ccc(-c2c(C)n([O-])c3c([n+]2=O)CCCC3)cc1 | 3.27% | –
18 | COc1ccc2nc(N3C(=O)C(O)=C(C(=O)c4ccco4)C3c3ccco3)sc2c1 (stereo not drawn) | 0.823% | –
19 | O=C(Nc1ccc(N2CCN(C(=O)c3ccccc3)CC2)c(Cl)c1)c1cccnc1 | – | 11.2 µM (active)
20 | CCN(c1ccccc1)S(=O)(=O)c1cc(C(=O)NCc2ccccn2)ccc1C | -17.6% | –
21 | Cc1ccc(Cn2c(C)c3cnn(CC(=O)NCCN4CCOCC4)c(=O)c3c2C)cc1 | 3.09% | –

Row | SMILES | activity change, negative = inhibition | Potency
22 | COc1ccc2[nH]c(=S)cc(C)c2c1 | 13.3% | –
23 | O=C(CSc1nnc(COc2ccc(Cl)cc2)n1Cc1ccco1)N1CCNC1=O | 0.329% | –
24 | COc1ccc(CNC(=O)COC(=O)c2sccc2C)cc1OC | -7.13% | –
25 | O=C(Cn1nnc(-c2ccccc2)n1)NC(=O)NC1CCCC1 | 31.6% | –
26 | CC(=O)Nc1cccc(NC(=O)c2ccc3c(c2)CCN3S(C)(=O)=O)c1 | 11.1% | –
27 | COC(=O)C1=C(C)N(Cc2ccccc2)C(=NCCCOC(C)C)N[C@H]1c1ccccc1 | -16.6% | –
28 | O=C(Nc1cc(S(=O)(=O)N2CCOCC2)ccc1N1CCOCC1)c1c(F)cccc1Cl | -1.1% | –
29 | O=C(Nc1cccc(C(F)(F)F)c1)c1cnccn1 | 11.3% | –
30 | CCCCn1c(=S)[nH]c2ccccc2c1=O | -12.8% | –
31 | COc1ccccc1C(=O)OCC(=O)Nc1cccc(S(=O)(=O)NC2=NCCCCC2)c1 | 2.1% | –
32 | Cc1[nH]c(=O)c(C(=O)/C=C/c2ccccc2)c2c1CCCC2 | – | 14.1 µM (active)
33 | CCOC(=O)N1CCN(C(=O)c2cc3c(-c4ccc(Cl)cc4)nn(C)c3s2)CC1 | -20% | –
34 | COc1cccc(C(O)c2nc3ccccc3n2C)c1 (stereo not drawn) | 11.2% | –
35 | CC(=O)N1CCCc2cc(S(=O)(=O)N3CCCC(C(=O)N4CCN(c5cccc(Cl)c5)CC4)C3)ccc21 (stereo not drawn) | – | 3.16 µM (active)
36 | O=C(CCC(=O)N1CCN(S(=O)(=O)c2ccc(Cl)cc2)CC1)NCc1cccc(C(F)(F)F)c1 | – | 11.2 µM (active)
37 | CCOc1cc(C(=S)N2CCOCC2)ccc1O | 2.27% | –
38 | O=C(N/N=C/c1ccccn1)c1cccnc1 | 9.35% | –
39 | CCCC[C@@H]1CN=C(N)N1CCc1cccc(F)c1 | 10.7% | –
40 | O=C(NCCCN1CCOCC1)c1cc(-c2cccc(O)c2)on1 | 11.8% | –
41 | Cc1cc(NC(=O)CSCC(=O)NC(C)c2ccccc2)no1 (stereo not drawn) | 2.94% | –
42 | CC(C)C(NC(=O)c1c(F)cccc1F)C(=O)NNC(=O)c1ccccc1 (stereo not drawn) | 7.93% | –

Row | SMILES | activity change, negative = inhibition | Potency
43 | CN(CC(=O)Nc1ccccc1Cl)C(=O)c1ccccc1SCC(=O)N1CCCC1 | 8.76% | –
44 | Cc1cc(Br)ccc1NC(=O)c1cnc(N2CCN(c3ccccn3)CC2)c2ccccc12 | – | 2.51 µM (active)
45 | CCn1nc(C(=O)NNC(=O)C2CSC3(C)CCC(=O)N23)c2ccccc2c1=O (stereo not drawn) | -22.1% | –
46 | Cc1cc(OCCCCOc2ccc(C#N)cc2)ccc1[N+](=O)[O-] | – | 8.91 µM (active)
47 | O=C(CNC(=O)c1ccccc1F)OCC(=O)c1c[nH]c2ccccc12 | 7.77% | –
48 | COc1ccc(C2CC(c3cccs3)=NN2c2ccc(F)cc2)cc1OC (stereo not drawn) | -5.17% | –
49 | Cc1noc(C)c1NC(=O)Nc1ccc2c(c1)C(=O)N([C@H](C)CO)C[C@H](C)[C@@H](CN(C)S(=O)(=O)c1cn(C)cn1)O2 | 12.7% | –
50 | O=C(C1CCCO1)N1CCN(C(=S)Nc2cccc(Cl)c2)CC1 (stereo not drawn) | 14.7% | –
51 | O=C(c1ccc(Cl)cc1)c1ccc(OCC(O)CN2CCCCC2)cc1 (stereo not drawn) | – | 14.1 µM (active)
52 | CC[C@]12c3[nH]c4ccc(OC)cc4c3CCN1C(=O)C(CC(=O)NCc1ccco1)C[C@@H]2C(=O)N1CCN(C(=O)C2CC2)CC1 (stereo partly drawn) | 36.7% | –
53 | c1coc(CNc2ncnc3ccccc23)c1 | – | 3.55 µM (active)
54 | CC(C)N(Cc1ccccc1)C(=O)COC(=O)c1ccccc1SCC(=O)N1CCCC1 | -26.1% | –
55 | O=C(COC(=O)c1cc(S(=O)(=O)N2CCOCC2)ccc1F)NC1CC1 | 20.7% | –
56 | COc1ccccc1CC(=O)Nc1ccc(S(=O)(=O)N2CCCC2)cc1 | -19.2% | –
57 | CCn1c2c(c3ccc(OC)cc31)CCCC2=O | – | 1.26 µM (active)
58 | COc1ccccc1-c1nn(Cc2ccccc2)cc1C(=O)N1CCN(c2ncccn2)CC1 | 0.899% | –
59 | O=C(Nc1ccc(F)cc1)C(=O)c1cn(CC(=O)N2CCOCC2)c2ccccc12 | 2.94% | –
60 | CCOc1ccc2oc(C(=O)N(CC)CC(=O)Nc3ccc(NC(C)=O)cc3)c(C)c2c1 | -16.3% | –
61 | CCN(CC)c1ccc(/C=N/NC(=O)c2cnccn2)c(O)c1 | – | 3.55 µM (active)
62 | CCCn1c(=O)c(-c2ccccc2)c(O)c2ccccc21 | 0.771% | –
63 | CCCCNS(=O)(=O)CCNCc1ccccc1OC | 5.73% | –
